Results reported in PubChem BioAssay (NCATS).
Records with an inconclusive call do not appear. Entries that show only a call come without a potency. Calls of active or inactive are those of the source. Calls come from the whole dose curve; as a rule, active = well fitted inhibition curve with a large enough effect; inconclusive = small, poorly fitted or top-dose-only effect; inactive = no such curve, though single readings can be large or run the other way.

System: Zika virus NS2B-NS3 protease (linked construct)
Experiment: Primary screen NINDS Rhodamine qHTS for Zika virus inhibitors (AID 1347160); note: nearly all actives have a fitted effect of over 55% in size
Conditions: purified NS2B-NS3 protease, Rhodamine110 substrate fluorescence; series mostly up to 57.1 µM
Outline: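 Enzyme (25 nM, linked NS2B-NS3) was preincubated 15 min with compound in 10 mM Tris-HCl pH 8.0, 0.01% Tween 20. Rhodamine110 substrate (1.5 microM) was then added and fluorescence read at start and after 15 min.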

**Q.** For `COc1cc(/C=C/C(=O)OC2CC(OC(C)=O)C(OC(C)=O)C3C2CCC2C(=O)OC(c4ccoc4)CC23C)ccc1O[C@@H]1O[C@H](CO)[C@@H](O)[C@H](O)[C@H]1O` (stereo partly specified), which Potency is on record?
**A.** Its Potency is “inactive”.

**Q.** For `CC[C@H]1OC(=O)[C@H](C)[C@@H](OC2C[C@@](C)(OC)[C@@H](O)[C@H](C)O2)[C@H](C)[C@@H](OC2O[C@H](C)C[C@H](NC)[C@H]2O)[C@](C)(O)C[C@@H](C)CN(C)[C@H](C)[C@@H](O)[C@]1(C)O` (stereo partly specified), which Potency is on record?
**A.** The Potency was “inactive”.

**Q.** For `COc1cc([C@H]2OC[C@]3(OC(C)=O)[C@@H](c4ccc(O[C@@H]5O[C@H](CO)[C@@H](O)[C@H](O)[C@H]5O)c(OC)c4)OC[C@H]23)ccc1O`, which Potency is on record?
**A.** Its Potency is “inactive”.

**Q.** Which Potency does the source give for `C=CC(C)(CC/C=C(\C)CC/C=C(\C)CC(O)/C=C(\C)C(=O)O)O[C@@H]1O[C@H](CO)[C@@H](O)[C@H](O)[C@H]1O[C@@H]1O[C@H](CO)[C@@H](O)[C@H](O)[C@H]1O` (stereo partly specified) here?
**A.** The Potency was “inactive”.

**Q.** How did the activity change, negative = inhibition turn out when `C[C@@H]1O[C@@H](O[C@H]2[C@H](O)[C@@H](O)[C@H](OC[C@H]3O[C@@H](OC(=O)[C@]45CCC(C)(C)C[C@H]4C4=CCC6[C@@]7(C)C[C@H](O)[C@H](O[C@@H]8O[C@H](CO)[C@@H](O)[C@H](O)[C@H]8O)[C@@](C)(C(=O)O)C7CC[C@@]6(C)[C@]4(C)CC5)[C@H](O[C@@H]4O[C@H](CO)[C@@H](O)[C@H](O)[C@H]4O)[C@@H](O)[C@@H]3O)O[C@@H]2CO)[C@H](O)[C@H](O)[C@H]1O` (stereo partly specified) was run?
**A.** Its activity change, negative = inhibition is -5.11% [at 10.7 µM] (inactive).

**Q.** How did the Potency turn out when `CC1(C)CCCC2(C)C(CO)C3CCC2C31` (stereo unspecified) was run?
**A.** The Potency was “inactive”.

**Q.** For `C[C@@H]1O[C@@H](O[C@H]2[C@H](O[C@H]3CC[C@@]4(C)C(CC[C@]5(C)C4CC=C4[C@@H]6CC(C)(C)CC[C@]6(C(=O)O)CC[C@]45C)[C@]3(C)CO)OC[C@H](O)[C@@H]2O)[C@H](O)[C@H](O[C@@H]2OC[C@@H](O)[C@H](O)[C@H]2O)[C@H]1O` (stereo partly specified), which Potency is on record?
**A.** The Potency was “inactive”.

**Q.** With `C=C1CC2[C@]3(C)C(=C(O)C(=O)[C@@]2(C)[C@]2(C(=O)OC)C(=O)C(C)OC(=O)[C@@]12C)C(C)(C)C(=O)CC3O` (stereo partly specified) as the compound, how does the Potency read?
**A.** Its Potency is “inactive”.

**Q.** How did the Potency turn out when `CCOC(=O)c1ccnc(CNCC(=O)N(CC)CCN(C)C)c1` was run?
**A.** The Potency was “inactive”.

**Q.** With `Cc1nn(C)c2c1C(c1ccc(C(F)(F)F)cc1)C(C#N)=C(N)O2` (stereo unspecified) as the compound, how does the Potency read?
**A.** Its Potency is “inactive”.

**Q.** `CCOC(=O)[C@H]1O[C@@H]1C(=O)N[C@@H](CC(C)C)C(=O)NCCC(C)C` was tested. Which Potency did it give?
**A.** The Potency was “inactive”.

**Q.** For `CCCOc1ccn2c(C(C)=O)cc(-c3ccccc3S(C)(=O)=O)c2c1`, which Potency is on record?
**A.** Its Potency is “inactive”.

**Q.** For `C=CC1C(O[C@@H]2O[C@H](CO)[C@@H](O)[C@H](O)[C@H]2O)OC=C(C(=O)OC)C1Cc1nccc2c1[nH]c1ccccc12` (stereo partly specified), which Potency is on record?
**A.** Its Potency is “inactive”.

**Q.** How did the Potency turn out when `C=C1CCC2(OC1)OC1CC3C4CC=C5CC(O)CC(O[C@@H]6OC[C@@H](O)[C@H](O)[C@H]6O)C5(C)C4CCC3(C)C1(O)C2C` (stereo partly specified) was run?
**A.** The Potency was “inactive”.

**Q.** `COc1cc(/C=C/C(=O)OC[C@H]2O[C@H](O[C@]3(CO)O[C@H](CO)[C@@H](O)[C@@H]3O)[C@H](O)[C@@H](O)[C@@H]2O)cc(OC)c1O` was tested. Which Potency did it give?
**A.** The Potency was “inactive”.

**Q.** How did the Potency turn out when `CN[C@@H]1[C@@H](O)[C@@H](O[C@@H]2[C@@H](O)[C@H](O[C@H]3O[C@H](CN)[C@@H](O)[C@H](O)[C@H]3O)[C@@H](N)C[C@H]2NC(=O)[C@@H](O)CN)OC[C@]1(C)O` was run?
**A.** The Potency was “inactive”.

**Q.** For `C[C@@H]1O[C@@H](O[C@@H]2[C@@H](O)[C@H](O[C@@H]3[C@@H](O)[C@@H](O)[C@H](O[C@H]4[C@H](OC(=O)[C@]56CCC(C)(C)C[C@H]5C5=CCC7[C@@]8(C)C[C@H](O)[C@H](O[C@@H]9O[C@@H](C)[C@H](O)[C@@H](O)[C@H]9O)[C@@](C)(CO)C8CC[C@@]7(C)[C@]5(C)C[C@H]6O)O[C@H](C)[C@H](O)[C@@H]4O)O[C@H]3C)OC[C@H]2O)[C@H](O)[C@H](O)[C@H]1O` (stereo partly specified), which activity change, negative = inhibition is on record?
**A.** The activity change, negative = inhibition was 4.29% [at 10.7 µM] (inactive).

**Q.** With `CC1(C)CCC[C@@]2(C)[C@H]1[C@H](O)C=C1COC(=O)[C@@]12O` as the compound, how does the Potency read?
**A.** Its Potency is “inactive”.

**Q.** `CN1C(=O)c2ccccc2-n2c(nc3ccccc3c2=O)/C1=C/c1ccccc1` was tested. Which Potency did it give?
**A.** The Potency was “inactive”.

**Q.** For `C[C@@H]1CC[C@]2(C(=O)O)CC[C@]3(C)C(=CCC4[C@]5(C)C(CC[C@]43C)C(C)(C)[C@@H](O)[C@H](O)[C@@H]5O)C2[C@]1(C)O` (stereo partly specified), which Potency is on record?
**A.** The Potency was “inactive”.

**Q.** With `CC(=O)OC1C(O)CC(O[C@@H]2O[C@H](CO)[C@@H](O)[C@H](O)[C@H]2O)C2CCC3C(=O)OC(c4ccoc4)CC3(C)C21` (stereo partly specified) as the compound, how does the Potency read?
**A.** The Potency was “inactive”.
